# Assays:
# Assay in all cases: DAPPL (digital affinity profiling via proximity ligation, sequencing); 10 mM Tris-HCl pH 7.5, 50 mM NaCl, 1 mM DTT, 4% glycerol, room temperature, 30 min; GST-TFs on glutathione beads, 16-mer random dsDNA library, 0.1% formaldehyde crosslink after washing; high values mean tight binding
# Details in all cases: protein: recombinant; tags: N-terminal GST; dsDNA, one strand shown
# FLI1 = target: T1, FLI1 (Homo sapiens, UniProt Q01543 1-452)
# T1 sequence: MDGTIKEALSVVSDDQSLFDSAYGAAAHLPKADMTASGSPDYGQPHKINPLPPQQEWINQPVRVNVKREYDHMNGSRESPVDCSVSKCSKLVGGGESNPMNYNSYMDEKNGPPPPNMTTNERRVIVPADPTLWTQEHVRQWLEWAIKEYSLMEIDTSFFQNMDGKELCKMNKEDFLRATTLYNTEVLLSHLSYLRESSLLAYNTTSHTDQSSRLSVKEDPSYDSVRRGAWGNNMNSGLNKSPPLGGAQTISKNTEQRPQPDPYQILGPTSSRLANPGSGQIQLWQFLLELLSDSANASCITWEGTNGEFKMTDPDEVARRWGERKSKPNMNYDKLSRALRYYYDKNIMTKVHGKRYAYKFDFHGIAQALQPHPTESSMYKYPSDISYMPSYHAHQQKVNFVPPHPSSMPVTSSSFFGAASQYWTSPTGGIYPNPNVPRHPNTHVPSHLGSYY
# Summary of the method: (§1)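 Human transcription factors fused to GST were expressed in yeast, captured on glutathione beads, given DNA barcodes and pooled with a GST-only negative control. Pools were incubated with 200 nmole of a 16-mer random double-stranded DNA library in Tris/NaCl/DTT/glycerol buffer at room temperature for 30 min. They were then washed, crosslinked with 0.1% formaldehyde, proximity-ligated (BsaI/T4 ligase, 1 h, 37 °C), PCR-amplified and sequenced on an Illumina NextSeq500. Binding signal is each 6-mer's read frequency for a factor divided by its frequency for the GST control.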
# ELK1 = target: T2, ELK1 (Homo sapiens, UniProt P19419 1-428)
# T2 sequence: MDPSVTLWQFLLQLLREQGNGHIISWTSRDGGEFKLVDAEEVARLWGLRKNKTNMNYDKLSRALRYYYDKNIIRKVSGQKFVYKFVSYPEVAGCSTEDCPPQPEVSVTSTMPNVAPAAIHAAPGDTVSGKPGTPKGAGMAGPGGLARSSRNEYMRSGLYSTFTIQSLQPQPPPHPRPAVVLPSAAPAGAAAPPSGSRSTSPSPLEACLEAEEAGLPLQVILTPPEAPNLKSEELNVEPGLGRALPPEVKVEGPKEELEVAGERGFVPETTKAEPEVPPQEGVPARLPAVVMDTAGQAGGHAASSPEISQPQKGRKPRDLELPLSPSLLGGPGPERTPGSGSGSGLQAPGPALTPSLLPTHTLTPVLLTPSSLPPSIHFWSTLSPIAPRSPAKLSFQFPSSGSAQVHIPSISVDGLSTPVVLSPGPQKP
# Summary of the method: as §1
# GABPA = target: T3, GABPA (Homo sapiens, UniProt Q06546 1-454)
# T3 sequence: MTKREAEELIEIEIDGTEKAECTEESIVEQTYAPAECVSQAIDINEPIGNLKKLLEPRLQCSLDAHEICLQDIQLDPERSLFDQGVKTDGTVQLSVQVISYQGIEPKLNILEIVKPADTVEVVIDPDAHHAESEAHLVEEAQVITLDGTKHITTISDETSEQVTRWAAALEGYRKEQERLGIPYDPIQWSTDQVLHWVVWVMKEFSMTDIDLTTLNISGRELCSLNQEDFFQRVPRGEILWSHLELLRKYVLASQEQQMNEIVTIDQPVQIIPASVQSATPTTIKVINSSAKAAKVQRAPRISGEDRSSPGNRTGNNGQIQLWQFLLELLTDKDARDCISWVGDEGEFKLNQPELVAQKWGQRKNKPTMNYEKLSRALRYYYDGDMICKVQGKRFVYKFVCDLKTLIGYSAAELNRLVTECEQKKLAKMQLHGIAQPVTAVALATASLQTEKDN
# Summary of the method: as §1
# ERG = target: T4, ERG (Homo sapiens, UniProt P11308 1-479)
# T4 sequence: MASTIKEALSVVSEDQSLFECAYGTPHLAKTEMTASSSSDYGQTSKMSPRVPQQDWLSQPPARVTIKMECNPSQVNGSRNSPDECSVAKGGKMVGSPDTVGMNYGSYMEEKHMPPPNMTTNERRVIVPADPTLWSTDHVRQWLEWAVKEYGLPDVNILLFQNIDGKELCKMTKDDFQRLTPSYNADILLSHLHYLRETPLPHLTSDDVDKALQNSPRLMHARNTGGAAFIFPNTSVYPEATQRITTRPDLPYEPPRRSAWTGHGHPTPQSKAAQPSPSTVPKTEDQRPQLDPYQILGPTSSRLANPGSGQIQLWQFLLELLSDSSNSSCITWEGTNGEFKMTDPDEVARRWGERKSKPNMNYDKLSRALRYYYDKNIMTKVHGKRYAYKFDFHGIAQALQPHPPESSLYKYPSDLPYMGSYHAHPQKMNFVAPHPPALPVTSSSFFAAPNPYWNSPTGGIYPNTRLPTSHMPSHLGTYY
# Summary of the method: as §1
# ELF1 = ELF1 (Homo sapiens, UniProt P32519 1-619)
# Sequence of ELF1 (P32519 whole entry): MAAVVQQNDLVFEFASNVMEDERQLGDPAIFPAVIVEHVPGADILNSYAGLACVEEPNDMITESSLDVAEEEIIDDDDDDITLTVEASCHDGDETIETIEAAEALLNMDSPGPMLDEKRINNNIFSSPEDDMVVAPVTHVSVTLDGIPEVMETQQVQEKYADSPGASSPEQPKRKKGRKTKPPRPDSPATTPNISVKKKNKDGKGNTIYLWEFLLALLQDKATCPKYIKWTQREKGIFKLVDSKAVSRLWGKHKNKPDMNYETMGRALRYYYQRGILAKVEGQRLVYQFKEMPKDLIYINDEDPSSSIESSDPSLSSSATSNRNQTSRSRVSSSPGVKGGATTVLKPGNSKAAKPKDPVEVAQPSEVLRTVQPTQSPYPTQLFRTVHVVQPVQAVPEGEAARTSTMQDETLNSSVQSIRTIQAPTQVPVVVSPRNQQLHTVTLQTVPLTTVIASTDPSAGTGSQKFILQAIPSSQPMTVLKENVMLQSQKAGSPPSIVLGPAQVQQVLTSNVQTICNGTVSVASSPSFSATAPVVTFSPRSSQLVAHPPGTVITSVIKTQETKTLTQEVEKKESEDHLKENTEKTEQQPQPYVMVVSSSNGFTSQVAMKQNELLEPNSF
# Summary of the method: as §1
# EHF = target: T5, EHF (Homo sapiens, UniProt Q9NZC4 1-300)
# T5 sequence: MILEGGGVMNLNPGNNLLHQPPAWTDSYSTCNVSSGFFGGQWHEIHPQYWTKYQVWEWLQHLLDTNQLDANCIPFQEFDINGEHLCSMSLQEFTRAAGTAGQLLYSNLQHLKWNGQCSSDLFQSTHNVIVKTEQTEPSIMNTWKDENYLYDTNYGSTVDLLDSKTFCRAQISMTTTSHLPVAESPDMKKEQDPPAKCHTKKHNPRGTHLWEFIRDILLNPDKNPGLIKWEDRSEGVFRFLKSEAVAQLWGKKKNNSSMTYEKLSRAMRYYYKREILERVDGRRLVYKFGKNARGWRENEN
# Summary of the method: as §1
# SPI1 = SPI1 (Homo sapiens, UniProt P17947 1-270)
# Summary of the method: as §1
# SPIB = SPIB (Homo sapiens, UniProt Q01892 1-262)
# Sequence of SPIB (Q01892 whole entry): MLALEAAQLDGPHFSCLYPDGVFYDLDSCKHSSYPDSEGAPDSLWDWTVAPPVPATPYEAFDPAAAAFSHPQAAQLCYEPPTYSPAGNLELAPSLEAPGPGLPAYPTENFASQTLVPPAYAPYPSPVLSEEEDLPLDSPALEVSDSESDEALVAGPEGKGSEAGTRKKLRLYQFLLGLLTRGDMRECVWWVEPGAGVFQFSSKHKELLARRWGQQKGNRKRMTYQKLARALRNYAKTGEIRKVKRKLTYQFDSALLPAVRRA
# Summary of the method: as §1
# ELK3 = target: T6, ELK3 (Homo sapiens, UniProt P41970 1-407)
# T6 sequence: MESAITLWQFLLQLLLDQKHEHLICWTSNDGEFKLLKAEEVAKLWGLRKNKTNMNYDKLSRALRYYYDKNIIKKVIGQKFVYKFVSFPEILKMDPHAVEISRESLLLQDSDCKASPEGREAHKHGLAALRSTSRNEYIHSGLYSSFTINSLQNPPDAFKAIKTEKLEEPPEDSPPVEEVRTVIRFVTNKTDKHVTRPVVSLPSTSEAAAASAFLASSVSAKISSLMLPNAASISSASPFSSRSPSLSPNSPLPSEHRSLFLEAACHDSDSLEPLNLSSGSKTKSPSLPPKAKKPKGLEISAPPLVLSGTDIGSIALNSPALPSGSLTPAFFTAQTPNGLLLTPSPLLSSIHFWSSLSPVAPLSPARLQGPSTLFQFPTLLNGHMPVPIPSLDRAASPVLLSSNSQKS
# Summary of the method: as §1
# FEV = target: T7, FEV (Homo sapiens, UniProt Q99581 1-238)
# T7 sequence: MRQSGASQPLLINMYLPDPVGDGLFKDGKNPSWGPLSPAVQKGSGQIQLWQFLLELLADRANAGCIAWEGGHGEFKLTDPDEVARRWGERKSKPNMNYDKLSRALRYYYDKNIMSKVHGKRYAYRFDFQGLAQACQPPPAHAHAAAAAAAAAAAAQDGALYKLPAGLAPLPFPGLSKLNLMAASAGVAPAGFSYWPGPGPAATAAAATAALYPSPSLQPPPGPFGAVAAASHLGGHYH
# Summary of the method: as §1
# ETV5 = ETV5 (Homo sapiens, UniProt P41161 1-510)
# Sequence of ETV5 (P41161 whole entry): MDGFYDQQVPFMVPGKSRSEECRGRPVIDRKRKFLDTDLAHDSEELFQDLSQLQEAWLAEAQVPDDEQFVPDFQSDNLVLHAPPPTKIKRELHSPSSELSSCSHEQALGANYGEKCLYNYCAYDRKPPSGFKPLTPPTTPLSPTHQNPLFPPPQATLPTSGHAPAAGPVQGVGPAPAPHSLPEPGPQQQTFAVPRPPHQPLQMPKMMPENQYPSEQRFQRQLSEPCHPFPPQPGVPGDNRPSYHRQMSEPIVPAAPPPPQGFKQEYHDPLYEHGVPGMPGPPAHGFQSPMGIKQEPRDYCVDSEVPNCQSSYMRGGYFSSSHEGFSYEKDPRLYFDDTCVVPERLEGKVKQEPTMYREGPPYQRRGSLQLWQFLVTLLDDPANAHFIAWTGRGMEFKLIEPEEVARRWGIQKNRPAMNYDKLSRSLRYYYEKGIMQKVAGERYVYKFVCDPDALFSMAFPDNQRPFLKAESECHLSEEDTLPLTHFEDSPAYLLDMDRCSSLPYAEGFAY
# Summary of the method: as §1
# SPIC = target: T8, SPIC (Homo sapiens, UniProt Q8N5J4 1-248)
# T8 sequence: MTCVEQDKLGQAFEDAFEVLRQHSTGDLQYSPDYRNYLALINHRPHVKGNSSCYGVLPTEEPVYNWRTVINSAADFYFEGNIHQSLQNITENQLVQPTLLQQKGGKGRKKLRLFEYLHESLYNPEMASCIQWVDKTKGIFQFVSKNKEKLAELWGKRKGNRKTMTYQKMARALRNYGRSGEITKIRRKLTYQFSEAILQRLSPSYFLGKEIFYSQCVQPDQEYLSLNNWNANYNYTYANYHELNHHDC
# Summary of the method: as §1
# ELF4 = ELF4 (Homo sapiens, UniProt Q99607 1-663)
# Sequence of ELF4 (Q99607 whole entry): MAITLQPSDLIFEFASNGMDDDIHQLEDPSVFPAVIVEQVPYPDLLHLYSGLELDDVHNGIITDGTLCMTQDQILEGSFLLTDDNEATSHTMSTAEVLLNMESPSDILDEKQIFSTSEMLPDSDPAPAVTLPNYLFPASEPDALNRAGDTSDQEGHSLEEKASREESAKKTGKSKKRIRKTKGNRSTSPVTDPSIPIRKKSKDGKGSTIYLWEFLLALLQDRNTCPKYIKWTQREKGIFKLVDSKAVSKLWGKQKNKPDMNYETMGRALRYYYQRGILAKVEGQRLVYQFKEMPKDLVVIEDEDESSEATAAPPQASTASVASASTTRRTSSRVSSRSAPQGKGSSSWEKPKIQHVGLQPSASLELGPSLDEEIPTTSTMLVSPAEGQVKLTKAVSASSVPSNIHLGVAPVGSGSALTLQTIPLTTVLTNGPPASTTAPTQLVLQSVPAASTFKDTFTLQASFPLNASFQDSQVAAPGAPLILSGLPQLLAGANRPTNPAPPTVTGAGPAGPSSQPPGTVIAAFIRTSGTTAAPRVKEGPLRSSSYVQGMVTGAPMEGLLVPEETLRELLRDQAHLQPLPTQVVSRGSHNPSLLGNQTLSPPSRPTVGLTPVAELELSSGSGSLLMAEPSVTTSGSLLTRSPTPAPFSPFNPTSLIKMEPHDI
# Summary of the method: as §1
# ELK4 = target: T9, ELK4 (Homo sapiens, UniProt P28324-2 1-405)
# T9 sequence: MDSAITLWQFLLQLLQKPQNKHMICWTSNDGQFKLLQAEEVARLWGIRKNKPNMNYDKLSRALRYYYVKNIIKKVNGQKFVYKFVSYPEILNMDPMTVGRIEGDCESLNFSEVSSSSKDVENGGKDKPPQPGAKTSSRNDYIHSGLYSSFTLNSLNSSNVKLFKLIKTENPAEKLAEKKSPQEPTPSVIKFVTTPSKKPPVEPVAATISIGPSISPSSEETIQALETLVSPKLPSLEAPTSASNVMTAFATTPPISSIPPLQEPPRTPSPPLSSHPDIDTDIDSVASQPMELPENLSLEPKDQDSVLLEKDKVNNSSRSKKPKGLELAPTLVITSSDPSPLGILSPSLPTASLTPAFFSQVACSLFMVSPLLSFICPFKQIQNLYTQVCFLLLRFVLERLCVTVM
# Summary of the method: as §1
# ETV2 = target: T10, ETV2 (Homo sapiens, UniProt O00321 1-342)
# T10 sequence: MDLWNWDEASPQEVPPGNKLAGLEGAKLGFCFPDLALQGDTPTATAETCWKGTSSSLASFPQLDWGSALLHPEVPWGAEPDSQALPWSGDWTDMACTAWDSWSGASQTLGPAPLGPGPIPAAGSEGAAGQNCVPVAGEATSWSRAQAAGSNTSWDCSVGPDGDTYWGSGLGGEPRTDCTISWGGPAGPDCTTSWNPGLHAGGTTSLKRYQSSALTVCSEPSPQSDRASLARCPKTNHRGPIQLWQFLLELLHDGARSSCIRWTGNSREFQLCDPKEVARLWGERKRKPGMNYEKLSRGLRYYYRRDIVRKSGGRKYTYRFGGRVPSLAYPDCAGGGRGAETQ
# Summary of the method: as §1
# ELF3 = target: T11, ELF3 (Homo sapiens, UniProt P78545 1-371)
# T11 sequence: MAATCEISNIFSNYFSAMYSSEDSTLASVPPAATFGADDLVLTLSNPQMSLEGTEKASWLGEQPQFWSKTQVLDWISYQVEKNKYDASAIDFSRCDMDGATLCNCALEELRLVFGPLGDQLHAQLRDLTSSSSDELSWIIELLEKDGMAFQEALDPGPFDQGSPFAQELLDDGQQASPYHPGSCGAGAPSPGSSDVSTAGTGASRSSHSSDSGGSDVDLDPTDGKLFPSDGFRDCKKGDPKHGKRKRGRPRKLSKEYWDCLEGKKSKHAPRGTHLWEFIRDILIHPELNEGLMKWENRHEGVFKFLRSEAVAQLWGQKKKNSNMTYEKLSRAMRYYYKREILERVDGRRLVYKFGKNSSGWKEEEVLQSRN
# Summary of the method: as §1
# ETV1 = ETV1 (Homo sapiens, UniProt P50549 1-477)
# Sequence of ETV1 (P50549 whole entry): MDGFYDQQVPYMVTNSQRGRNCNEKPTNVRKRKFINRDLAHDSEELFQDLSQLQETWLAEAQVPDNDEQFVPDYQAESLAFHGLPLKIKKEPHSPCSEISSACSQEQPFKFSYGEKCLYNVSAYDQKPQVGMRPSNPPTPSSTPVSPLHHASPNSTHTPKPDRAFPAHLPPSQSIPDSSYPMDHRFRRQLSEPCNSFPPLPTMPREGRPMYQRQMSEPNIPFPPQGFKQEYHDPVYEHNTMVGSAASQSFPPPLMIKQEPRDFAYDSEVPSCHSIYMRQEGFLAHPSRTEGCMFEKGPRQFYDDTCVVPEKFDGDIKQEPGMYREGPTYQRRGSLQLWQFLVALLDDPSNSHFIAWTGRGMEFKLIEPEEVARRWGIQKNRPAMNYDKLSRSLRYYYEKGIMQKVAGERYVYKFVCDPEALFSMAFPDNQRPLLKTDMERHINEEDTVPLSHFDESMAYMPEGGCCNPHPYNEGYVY
# Summary of the method: as §1
sequence,measurement,setting,value
CATCCG,binding signal,FLI1,"2.09 fold enrichment (6-mer frequency, TF over GST control)"
same,binding signal,ELK1,"2.2 fold enrichment (6-mer frequency, TF over GST control)"
same,binding signal,GABPA,"1.86 fold enrichment (6-mer frequency, TF over GST control)"
same,binding signal,ERG,"2.45 fold enrichment (6-mer frequency, TF over GST control)"
same,binding signal,ELF1,"1.86 fold enrichment (6-mer frequency, TF over GST control)"
same,binding signal,EHF,"2.19 fold enrichment (6-mer frequency, TF over GST control)"
same,binding signal,SPI1,"2.01 fold enrichment (6-mer frequency, TF over GST control)"
same,binding signal,SPIB,"2.29 fold enrichment (6-mer frequency, TF over GST control)"
same,binding signal,ELK3,"2.5 fold enrichment (6-mer frequency, TF over GST control)"
same,binding signal,FEV,"2.77 fold enrichment (6-mer frequency, TF over GST control)"
same,binding signal,ETV5,"2.19 fold enrichment (6-mer frequency, TF over GST control)"
same,binding signal,SPIC,"2.11 fold enrichment (6-mer frequency, TF over GST control)"
same,binding signal,ELF4,"1.82 fold enrichment (6-mer frequency, TF over GST control)"
same,binding signal,ELK4,"1.71 fold enrichment (6-mer frequency, TF over GST control)"
same,binding signal,ETV2,"2.11 fold enrichment (6-mer frequency, TF over GST control)"
same,binding signal,ELF3,"1.9 fold enrichment (6-mer frequency, TF over GST control)"
same,binding signal,ETV1,"2.19 fold enrichment (6-mer frequency, TF over GST control)"

# — PMC7862700, “An all-to-all approach to the identification of sequence-specific readers for epigenetic DNA modifications on cytosine”
